Reference: PubChem BioAssay AID1159580 (chemical genetic matrix, 2015)
The campaign covered roughly 5,500 compounds. About 2,000 (36%) were called active. Roughly 18% stayed inconclusive and do not appear here. Cut-off read from the data, not from the text of the source: active = normalized growth mostly below about 0.91 (no sharp cut-off); inconclusive = no clear call, values can overlap the other calls; inactive = mostly above about 0.92. The list shows a part of the results.

Test: chemical genetic growth profiling, strain panel (AID 1159580);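 note: tested at 20 µM; growth read once vehicle control cultures reached saturation at 30 °C; 1 = growth at the plate median or of vehicle wells; lower values mean less growth of the strain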
Details: growth OD

Measured: normalized growth

C#C[C@]1(O)CCC2C3CCC4=Cc5oncc5C[C@]4(C)C3CC[C@@]21C (some centres not stated)
active: S. cerevisiae deletion strains, locus YKL068W, active compounds read low 0.922 | S. cerevisiae deletion strains, locus YKL085W, strain MDH1 (second series), active compounds read low 0.889 | S. cerevisiae deletion strains, locus YKL085W, strain MDH1, active compounds read low 0.889 | S. cerevisiae deletion strains, locus YKR001C, strain vps1, active compounds read low 0.831 | S. cerevisiae deletion strains, locus YLR027C, strain aat2, active compounds read low 0.911 | S. cerevisiae deletion strains, locus YLR039C, strain RIC1, active compounds read low 0.574 | S. cerevisiae deletion strains, locus YLR262C, strain YPT6 (second series), active compounds read low 0.792 | S. cerevisiae deletion strains, locus YLR262C, strain YPT6, active compounds read low 0.565 | S. cerevisiae deletion strains, locus YLR268W, strain sec22, active compounds read low 0.838 | S. cerevisiae deletion strains, locus YLR330W, strain CHS5, active compounds read low 0.902 | S. cerevisiae deletion strains, locus YLR342W, strain FKS1, active compounds read low 0.875 | S. cerevisiae deletion strains, locus YLR371W, strain rom2, active compounds read low 0.852 | S. cerevisiae deletion strains, locus YLR418C, strain cdc73, active compounds read low 0.645 | S. cerevisiae deletion strains, locus YML124C, strain tub3, active compounds read low 0.92 | S. cerevisiae deletion strains, locus YNL071W, strain lat1, active compounds read low 0.841 | S. cerevisiae deletion strains, locus YNL233W, strain BNI4, active compounds read low 0.843 | S. cerevisiae deletion strains, locus YNL271C, strain bni1, active compounds read low 0.908 | S. cerevisiae deletion strains, locus YNL307C, strain MCK1, active compounds read low 0.759 | S. cerevisiae deletion strains, locus YOL147C, strain pex11, active compounds read low 0.899 | S. cerevisiae deletion strains, locus YOR144C, strain elg1, active compounds read low 0.914 | S. cerevisiae deletion strains, locus YOR184W, strain ser1, active compounds read low 0.59 | S. cerevisiae deletion strains, locus YPL055C, strain LGE1, active compounds read low 0.75 | S. cerevisiae deletion strains, locus YPR119W, strain clb2, active compounds read low 0.915 | S. cerevisiae deletion strains, locus YPR141C, strain kar3, active compounds read low 0.895 | S. cerevisiae deletion strains, locus YPR163C, strain tif3, active compounds read low 0.877 | S. cerevisiae deletion strains, strain wtn01, active compounds read low 0.887
inactive: S. cerevisiae deletion strains, locus YJR066W, strain TOR1, active compounds read low 0.956 | S. cerevisiae deletion strains, locus YKL009W, strain mrt4, active compounds read low 0.954 | S. cerevisiae deletion strains, locus YKL160W, strain elf1, active compounds read low 0.925 | S. cerevisiae deletion strains, locus YKR026C, strain gcn3, active compounds read low 0.948 | S. cerevisiae deletion strains, locus YKR091W, strain srl3, active compounds read low 0.964 | S. cerevisiae deletion strains, locus YLL001W, strain dnm1, active compounds read low 0.921 | S. cerevisiae deletion strains, locus YLL026W, active compounds read low 0.94 | S. cerevisiae deletion strains, locus YLL041C, strain sdh2, active compounds read low 0.961 | S. cerevisiae deletion strains, locus YLR058C, strain SHM2, active compounds read low 0.898 | S. cerevisiae deletion strains, locus YLR102C, strain apc9, active compounds read low 0.949 | S. cerevisiae deletion strains, locus YLR113W, strain HOG1, active compounds read low 0.95 | S. cerevisiae deletion strains, locus YLR221C, strain rsa3, active compounds read low 0.957 | S. cerevisiae deletion strains, locus YLR258W, strain gsy2, active compounds read low 0.955 | S. cerevisiae deletion strains, locus YLR320W, strain mms22, active compounds read low 0.914 | S. cerevisiae deletion strains, locus YLR342W, strain FKS1 (second series), active compounds read low 0.926 | S. cerevisiae deletion strains, locus YLR357W, strain rsc2, active compounds read low 0.944 | S. cerevisiae deletion strains, locus YLR370C, strain arc18, active compounds read low 0.975 | S. cerevisiae deletion strains, locus YLR384C, strain iki3, active compounds read low 0.958 | S. cerevisiae deletion strains, locus YML016C, strain PPZ1, active compounds read low 0.935 | S. cerevisiae deletion strains, locus YML032C, strain rad52, active compounds read low 0.928 | S. cerevisiae deletion strains, locus YML120C, strain ndi1, active compounds read low 0.924 | S. cerevisiae deletion strains, locus YMR058W, strain fet3, active compounds read low 0.938 | S. cerevisiae deletion strains, locus YMR078C, strain ctf18, active compounds read low 0.923 | S. cerevisiae deletion strains, locus YMR125W, strain sto1, active compounds read low 0.94 | S. cerevisiae deletion strains, locus YMR129W, active compounds read low 0.959 | S. cerevisiae deletion strains, locus YMR205C, strain PFK2, active compounds read low 0.92 | S. cerevisiae deletion strains, locus YMR223W, strain ubp8, active compounds read low 0.953 | S. cerevisiae deletion strains, locus YMR231W, strain pep5, active compounds read low 0.965 | S. cerevisiae deletion strains, locus YMR263W, strain SAP30, active compounds read low 0.926 | S. cerevisiae deletion strains, locus YMR307W, strain GAS1, active compounds read low 0.73 | S. cerevisiae deletion strains, locus YNL067W, strain RPL9B, active compounds read low 0.927 | S. cerevisiae deletion strains, locus YNL183C, strain NPR1, active compounds read low 0.95 | S. cerevisiae deletion strains, locus YNL209W, strain ssb2, active compounds read low 0.991 | S. cerevisiae deletion strains, locus YNL248C, strain rpa49, active compounds read low 0.982 | S. cerevisiae deletion strains, locus YNL250W, strain rad50, active compounds read low 0.928 | S. cerevisiae deletion strains, locus YNL298W, strain CLA4, active compounds read low 0.953 | S. cerevisiae deletion strains, locus YNL322C, strain KRE1 (second series), active compounds read low 0.945 | S. cerevisiae deletion strains, locus YNR049C, strain mso1, active compounds read low 0.961 | S. cerevisiae deletion strains, locus YNR052C, strain pop2, active compounds read low 0.956 | S. cerevisiae deletion strains, locus YOL012C, strain htz1 0.535 | S. cerevisiae deletion strains, locus YOR001W, strain rrp6, active compounds read low 0.972 | S. cerevisiae deletion strains, locus YOR061W, strain CKA2, active compounds read low 0.904 | S. cerevisiae deletion strains, locus YOR069W, strain VPS5, active compounds read low 0.955 | S. cerevisiae deletion strains, locus YOR070C, strain gyp1, active compounds read low 0.975 | S. cerevisiae deletion strains, locus YOR080W, strain dia2, active compounds read low 0.957 | S. cerevisiae deletion strains, locus YOR083W, strain WHI5, active compounds read low 0.941 | S. cerevisiae deletion strains, locus YOR106W, strain vam3, active compounds read low 0.963 | S. cerevisiae deletion strains, locus YOR136W, strain idh2, active compounds read low 0.922 | S. cerevisiae deletion strains, locus YOR231W, strain MKK1, active compounds read low 0.988 | S. cerevisiae deletion strains, locus YOR265W, strain rbl2, active compounds read low 0.966 | S. cerevisiae deletion strains, locus YOR270C, strain vph1, active compounds read low 0.824 | S. cerevisiae deletion strains, locus YOR290C, strain snf2, active compounds read low 1 | S. cerevisiae deletion strains, locus YOR316C, strain cot1, active compounds read low 0.925 | S. cerevisiae deletion strains, locus YPL051W, strain arl3, active compounds read low 0.945 | S. cerevisiae deletion strains, locus YPL078C, strain atp4, active compounds read low 0.902 | S. cerevisiae deletion strains, locus YPL106C, strain sse1, active compounds read low 0.984 | S. cerevisiae deletion strains, locus YPL240C, strain hsp82, active compounds read low 0.967 | S. cerevisiae deletion strains, locus YPL241C, strain CIN2, active compounds read low 0.931 | S. cerevisiae deletion strains, locus YPL256C, strain CLN2, active compounds read low 0.975 | S. cerevisiae deletion strains, locus YPR167C, strain met16, active compounds read low 0.926 | S. cerevisiae strains, strain wild type, active compounds read low 0.911
